Structures are written as SMILES. Among all 340,000 compounds or so, about 470 (0.14%) were called active. Shown is part of a subset that was picked to be rich in actives. Unmarked numbers belong to inactive results.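 Rule for the calls: active = mean activation of 30% or more, with every replicate also reaching 30%; inconclusive = mean activation of 30% or more but some replicate falls short; inactive = the rest.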

This assay in a line: small molecules raising miR-122 sensor signal – cell-based, Huh7 psiCHECK-miR122, Renilla luciferase, single point, primary screen (AID 623901).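 Note: 0% = median of neutral control wells and 100% = median of positive control wells; higher luciferase signal means stronger suppression of miR-122 activity.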 To be noted: 48 h, at 12.5 µM, hits give high values.
In the case of `COc1ccc(NS(=O)(=O)c2ccc(NC(=S)NC(=O)CC(C)C)cc2)cc1`, the activation is -161%.

As to `O=C(Nc1ccc(F)cc1)N1CCCCN2[C@H](CO)[C@H](c3ccc(C#Cc4ccccc4)cc3)[C@H]2C1`, the activation was 34.6% (active).

As for `C[C@@H]1CN([C@@H](C)CO)C(=O)c2cc(/C=C/c3ccccc3)cnc2O[C@H]1CN(C)C(=O)C1CCC1`, the activation is 2.31%.

In the case of `COc1ccc(-c2cc(NC(C)=O)c3ncc(-c4cc(OC)c(OC)c(OC)c4)n3c2)cn1`, the activation was -107%.

Consider `C[C@@H]1CN([C@H](C)CO)C(=O)c2cc(-c3cccc(C(=O)N(C)C)c3)cnc2O[C@H]1CN(C)S(=O)(=O)c1ccc(F)cc1`, for which the activation is -4.18%.

In the case of `C[C@H](CO)N1C[C@H](C)[C@H](CN(C)C(=O)C2CCOCC2)Oc2ncc(C#Cc3ccccc3F)cc2C1=O`, the activation is -1.81%.

For the molecule `Cn1c(NC(=O)c2ccco2)c(-c2ccccc2Cl)c(=O)c2ccccc21`, the activation was 66.3% (active).

With `C[C@@H]1CN([C@H](C)CO)S(=O)(=O)c2ccc(C#CC3(O)CCCC3)cc2O[C@@H]1CN(C)C(=O)c1cccnc1`, the activation was 44% (active).

On to `CCCNC(=O)N(C)C[C@@H]1Oc2cc(-c3ccccc3)ccc2S(=O)(=O)N([C@H](C)CO)C[C@H]1C`, for which the activation was -13.1%.

On to `O=C(CCc1ccc(S(=O)(=O)NC2CCCCC2)cc1)NCc1ccccc1`, for which the activation was -101%.

With `COc1ccccc1-c1cnc2c(c1)C(=O)N([C@H](C)CO)C[C@@H](C)[C@@H](CN(C)CC1CCCC1)O2`, the activation was 5.29%.

For `C[C@@H]1CN([C@@H](C)CO)S(=O)(=O)c2ccc(C#C[C@@H](C)O)cc2O[C@@H]1CN(C)C(=O)Cc1ccccn1`, the activation is 2.54%.

As to `C[C@@H]1CN([C@@H](C)CO)C(=O)c2cc(C#Cc3ccccc3)cnc2O[C@H]1CN(C)C(=O)c1ccccn1`, the activation was 5.71%.

Take `COCC#Cc1ccc2c(c1)O[C@H](CN(C)C(=O)C1CCOCC1)[C@@H](C)CN([C@@H](C)CO)S2(=O)=O`: the activation was -2.66%.

Consider `C[C@@H]1CN([C@@H](C)CO)S(=O)(=O)c2ccc(C#Cc3ccccc3)cc2O[C@@H]1CN(C)C(=O)Nc1ccccc1`, for which the activation was -3.74%.

On to `CC(C)c1cc(C(=O)O)n[nH]1`, for which the activation was -143%.

On to `COc1ccc(NS(=O)(=O)c2ccc(NC(=O)C(C)(C(F)(F)F)C(F)(F)F)cc2)nn1`, for which the activation was 35.7% (active).

Regarding `CCOc1ccccc1NC(=O)Cn1nnc(C(=O)NCc2cccs2)c1N`, the activation is -94.8%.

For the molecule `CCc1ccc(-c2cc(C)no2)cc1S(=O)(=O)NCCc1ccc(S(N)(=O)=O)cc1`, the activation is -124%.

Regarding `C[C@@H]1CN([C@H](C)CO)C(=O)c2cc(-c3ccc(F)cc3)cnc2O[C@@H]1CN(C)Cc1ccc(C(=O)O)cc1`, the activation was -8.09%.

In the case of `Cc1ccc(S(=O)(=O)Nc2ccc3c(c2)CC(=O)N([C@@H](C)CO)C[C@H](C)[C@H](CN(C)Cc2ccc(C(=O)Nc4ccccc4N)cc2)O3)cc1`, the activation was -252%.

As to `COCC#Cc1ccc2c(c1)O[C@@H](CN(C)C(C)=O)[C@H](C)CN([C@H](C)CO)S2(=O)=O`, the activation is 5.04%.

As for `Cc1ccc(NS(=O)(=O)c2cc3c(cc2C)NC(=O)CO3)cc1`, the activation is -92.7%.

Consider `C[C@H](CO)N1C[C@H](C)[C@@H](CN(C)C(=O)C2CC2)Oc2cc(C#CC3CC3)ccc2S1(=O)=O`, for which the activation was -21%.

On to `CCCNC(=O)N(C)C[C@@H]1Oc2ncc(C#CC(C)C)cc2C(=O)N([C@H](C)CO)C[C@H]1C`, for which the activation was 10.4%.

For `COc1ccc(C#Cc2ccc([C@H]3[C@@H](CO)N4CCCCN(C(=O)Nc5ccccc5)C[C@H]34)cc2)cc1`, the activation is 35.5% (active).

As to `C[C@H]1CN([C@@H](C)CO)S(=O)(=O)c2ccc(C#Cc3ccccc3F)cc2O[C@@H]1CN(C)C(=O)c1ccc2c(c1)OCO2`, the activation was 48% (active).

On to `CO[C@H]1CN(C)C(=O)c2cc(NS(=O)(=O)c3ccccc3)ccc2OC[C@H](C)N(C)C[C@@H]1C`, for which the activation was -1.29%.

On to `CNC[C@@H]1Oc2cc(-c3ccccc3OC)ccc2S(=O)(=O)N([C@@H](C)CO)C[C@H]1C`, for which the activation is -2.47%.

`COc1ccc(C)cc1S(=O)(=O)NC1CCCCC1`: the activation is -375%.

For the molecule `Cn1cnc([N+](=O)[O-])c1Sc1ccccc1`, the activation was -217%.

For `COCC#Cc1cnc2c(c1)C(=O)N([C@@H](C)CO)C[C@@H](C)[C@H](CN(C)C(=O)Nc1ccccc1OC)O2`, the activation was -17.8%.

For the molecule `CC(C)CC#Cc1cnc2c(c1)C(=O)N([C@H](C)CO)C[C@H](C)[C@H](CN(C)C(=O)Nc1ccccc1F)O2`, the activation is 4.61%.

As to `CNC[C@@H]1Oc2cc(-c3ccccc3OC)ccc2S(=O)(=O)N([C@H](C)CO)C[C@H]1C`, the activation is -5.6%.

On to `Cc1cc(C(C)(C)C)cc(S(=O)(=O)Nc2ccc(C(=O)O)cc2)c1C`, for which the activation is -165%.

Turning to `Cc1ccc(C(=O)Nc2ccccc2-c2ccccc2)cc1S(=O)(=O)Nc1ccccc1`, the activation is -94%.

Take `C[C@H](CO)N1C[C@H](C)[C@H](CN(C)C(=O)Nc2ccc3c(c2)OCO3)Oc2ncc(C#Cc3cccc(F)c3)cc2C1=O`: the activation is 5.6%.

With `COc1ccc(C(=O)Nc2ccccc2C(=O)N/N=C/c2ccccc2OC)cc1`, the activation is -115%.

Consider `Cn1cnc(CCNC(=O)C[C@@H]2CC[C@@H]3[C@H](COC[C@@H](O)CN3C(=O)Nc3ccccc3)O2)c1`, for which the activation is 4.36%.

`Cc1cccc(-n2ncc(Cl)c(Cl)c2=O)c1`: the activation is 69.6% (active).

Take `CCCC#Cc1ccc2c(c1)O[C@H](CN(C)C(=O)CC)[C@@H](C)CN([C@H](C)CO)S2(=O)=O`: the activation is -45.7%.

Consider `COCC#Cc1cnc2c(c1)C(=O)N([C@@H](C)CO)C[C@@H](C)[C@@H](CN(C)S(=O)(=O)c1cccc(OC)c1)O2`, for which the activation is -3.48%.

Turning to `C[C@@H]1CN([C@@H](C)CO)C(=O)c2cc(-c3cncnc3)cnc2O[C@@H]1CN(C)Cc1ccncc1`, the activation was -14.3%.

Consider `C[C@H](O)C#Cc1ccc2c(c1)O[C@H](CN(C)C)[C@@H](C)CN([C@H](C)CO)S2(=O)=O`, for which the activation was 4.16%.

Turning to `C[C@@H]1CN([C@H](C)CO)C(=O)c2cc(-c3cccc(F)c3)cnc2O[C@H]1CN(C)C(=O)Nc1ccccc1F`, the activation was -3.89%.

Regarding `C[C@@H]1CN([C@H](C)CO)C(=O)c2cc(C#Cc3ccccn3)cnc2O[C@H]1CN(C)CC1CCOCC1`, the activation was -7.38%.

Take `C[C@@H]1CN([C@H](C)CO)C(=O)c2cccc(NS(=O)(=O)c3cn(C)cn3)c2O[C@H]1CN(C)CC1CC1`: the activation was -0.457%.

On to `COCC(=O)N(C)C[C@@H]1Oc2ncc(C#Cc3ccccc3OC)cc2C(=O)N([C@@H](C)CO)C[C@H]1C`, for which the activation is 5.1%.

Take `C[C@H](CO)N1C[C@H](C)[C@@H](CN(C)Cc2ccc3c(c2)OCO3)Oc2c(NC(=O)C3CCOCC3)cccc2C1=O`: the activation is -319%.

Take `Cc1c(C)c(C)c(S(=O)(=O)NCCc2ccccn2)c(C)c1C`: the activation is -107%.

Regarding `COCC(=O)Nc1ccc2c(c1)OC[C@H](C)NC[C@@H](C)[C@H](OC)CN(C)C2=O`, the activation is -4.6%.

In the case of `O=C(CC(F)(F)F)N1C[C@H]2[C@@H](c3ccccc31)[C@H](CO)N2C(=O)Cc1cccnc1`, the activation was 33.3% (active).

As to `C[C@H](O)C#Cc1ccc2c(c1)O[C@@H](CN(C)Cc1cncnc1)[C@H](C)CN([C@H](C)CO)S2(=O)=O`, the activation was 0.702%.

Consider `CCCC#Cc1ccc2c(c1)O[C@@H](CN(C)C(=O)CC)[C@H](C)CN([C@H](C)CO)S2(=O)=O`, for which the activation was -21.9%.

`C[C@H]1CN([C@@H](C)CO)C(=O)c2cc(-c3ccccc3F)cnc2O[C@@H]1CN(C)C(=O)C1CCCCC1`: the activation was 4.49%.

On to `COc1ccc(CN2CCOC2=O)cc1OC`, for which the activation is 44.5% (active).

As for `Cc1c(-c2ccccc2)cn2c1-c1ccc(C)n1CC2`, the activation was -248%.

In the case of `C[C@H](CO)N1C[C@H](C)[C@H](CN(C)Cc2ccncc2)Oc2ncc(C#Cc3cccc(F)c3)cc2C1=O`, the activation was -2.31%.

Take `C/C=C/c1ccc2c(c1)O[C@H](CN(C)C(=O)Nc1ccc(OC)cc1)[C@@H](C)CN([C@H](C)CO)S2(=O)=O`: the activation was -21.8%.

`C/C=C/c1cnc2c(c1)C(=O)N([C@H](C)CO)C[C@H](C)[C@@H](CN(C)CC1CCOCC1)O2`: the activation was 2.95%.

`C[C@@H]1CN([C@H](C)CO)S(=O)(=O)c2ccc(-c3ccccc3)cc2O[C@@H]1CN(C)C(=O)CC1CC1`: the activation is -0.601%.

In the case of `CC(C)C#Cc1ccc2c(c1)O[C@@H](CN(C)C(=O)NC(C)C)[C@H](C)CN([C@H](C)CO)S2(=O)=O`, the activation was -66.1%.

Take `CCCN(C)C[C@@H]1Oc2cc(C#CCc3ccccc3)ccc2S(=O)(=O)N([C@H](C)CO)C[C@@H]1C`: the activation was 7.02%.

As to `CC(C)C(=O)Nc1ccc2c(c1)C(=O)N(C)[C@@H]1CC[C@@H](CC(=O)NCCc3ccccc3)O[C@H]1CO2`, the activation is 56.7% (active).

Take `CCOc1ccc(Br)cc1S(=O)(=O)Nc1cccc(S(=O)(=O)N(CC)CC)c1`: the activation was -110%.

Turning to `O=S(=O)(N/N=C\c1cccn1-c1ccccc1)c1ccc2ccccc2c1`, the activation was -97.9%.

In the case of `COCC(=O)N(C)C[C@@H]1Oc2cc(C#CC3CC3)ccc2S(=O)(=O)N([C@H](C)CO)C[C@H]1C`, the activation was 3.88%.
